ChEMBL document CHEMBL4513216, “Probing the Open Global Health Chemical Diversity Library for Multistage-Active Starting Points for Next-Generation Antimalarials” (ACS Infect Dis, 2020)
Out of some 69,000 compounds screened, about 8,600 (12%) showed an effect of 50% or more. Shown is part of a subset that was picked to be rich in strong results.

System: Plasmodium berghei
Assay: Screen against P. berghei liver stage (PbLuc), transformed with Luciferase, at 10uM
Type: functional, HepG2
Conditions: tested at 10 uM

SMILES | INHIBITION [%]
Nc1ncc(-c2cccc(NC(=O)[C@@H]3CCCCN3)c2)cn1 | 14.5
CCN1CC(COC(=O)c2cc(C)nn2CC)CC1=O (stereo not given) | 50.4
Cc1cc(C)n(-c2cncc(N3CCN(C(=O)C(C)C)CC3)n2)n1 | 14
CS(=O)(=O)NCC1CCCCN1C(=O)Nc1cccnc1N1CCCC1 (stereo not given) | 34.7
CCN1CCN(C(=O)NC(C)c2noc(-c3ccccc3)n2)CC1 (stereo not given) | 51.1
CN1CCOC(CNCC(=O)NCCCc2ccccc2)C1 (stereo not given) | -17.8
Cc1nc(CN2Cc3nccn3CC(COCC3CC3)C2)cs1 (stereo not given) | 41.2
Cc1cc(C)n(C2CN(CC(=O)N(C)Cc3ccsc3)C2)n1 | 75.7
CCNc1nc2cn(-c3ccc(C)c(C)c3)c(=O)c-2c[nH]1 | -31.1
CC(C(=O)N1CCN(C)CC1)n1cc(Br)cn1 (stereo not given) | 21.7
Cc1ccc(NCc2nc3n(n2)CCCCC3)c(C)c1 | 2.69
Cc1ncc(-c2ccnc(NCCO)n2)c(C2CCCCC2)n1 | 79.7
O=C(c1coc(COc2ccccc2F)n1)N1CCCO1 | -4.235
CN(CCc1ccncc1)C1CCCN(Cc2noc(C3CC3)n2)C1 (stereo not given) | 14.8
Cc1cc(CN2CCN(C(c3ccccc3)c3ccccc3)CC2)no1 | 85.4
CS(=O)(=O)NCCCN1CCCCC1c1cc2ccccc2[nH]1 (stereo not given) | 52
CC1COCCN1Cc1nc(-c2ccc(F)cc2)no1 (stereo not given) | -0.113
Cc1nn(C)c(C)c1S(=O)(=O)N1CC[C@H]2O[C@@H](C)C[C@H]2C1 | 17.4
Cc1ccc(-c2nc(C(=O)NCC3CCOC3)cs2)cc1 (stereo not given) | 41.5
Cn1ccnc1C1CCCN(C(=O)c2cc(F)cc(F)c2)C1 (stereo not given) | 48.2
CN(C)C(=O)c1cccc(CN2CCN(CC(O)C(C)(C)C)CC2)c1 (stereo not given) | -13.5
Cc1oncc1C(=O)N1CCC2(CC1)C(c1cnn(C)c1)CC(=O)N2C (stereo not given) | -15.5
O=C1C(Nc2ncccn2)CCN1c1ccccc1OC(F)F (stereo not given) | -10.7
Cc1ccc(N2CCCC(N(C)Cc3nc(C)c(C)o3)C2)nn1 (stereo not given) | 40.9
Cc1nn(-c2ccccc2Cl)c(C)c1CCC(=O)O | 15.4
CCCC(=O)N1CCC(c2cc3n(n2)[C@@H](C(F)(F)F)C[C@@H](C)N3)CC1 | 36.4
CCc1nc(C)cn1C(=O)Nc1ccc(F)cc1 | 78.2

SMILES | INHIBITION [%]
Cc1nc(-c2cccc(C(=O)O)c2)cc(C2CCN(C(C)C)C2)n1 (stereo not given) | 0.0932
CC(C)CN1CCC2(C1)CN(S(=O)(=O)c1cn(C)cn1)C2 | 35.8
O=C(c1n[nH]c2c1CCC2)N1CCCC1c1nc(-c2ccccc2)no1 (stereo not given) | -68.4
CC(OCC(F)(F)F)C(=O)N1CCCC1 (stereo not given) | -1.37
Cc1occc(=O)c1OCc1noc(C(=O)NC(C)C)n1 | 42.8
COc1ccc2[nH]c3c(N(C)CC4OCCO4)ncnc3c2c1 | -112
CN(Cc1ccco1)[C@@H]1CN(C(=O)c2cnccn2)C[C@@H]2CCCO[C@@H]21 | -2.17
Cc1[nH]ccc1C(=O)NCc1ncoc1C | -17.3
CN(C)[C@@H]1CCN(S(=O)(=O)C2CC2)[C@H]1Cc1ccccc1 | 27.5
CSc1ccc(C(O)CNS(=O)(=O)C2CC2)cc1 (stereo not given) | 44.9
O=C(Cc1cccs1)N1C[C@@H]2CN(Cc3ccoc3)CCO[C@@H]2C1 | 24.1
CS(=O)(=O)N1CC(c2n[nH]c3ncccc23)C1 | 70.1
COc1ccc(-c2nnc(CN3CCCC3Cn3cncn3)o2)cc1 (stereo not given) | 45.1
O=C1CC2(CCN(c3nncs3)C2)CN1c1cccc(F)c1 (stereo not given) | -6.3
O=C(c1ccco1)N1CC[C@H]2[C@H]1CC(=O)N2c1cccnc1 | -5.89
CCOCC1CN(C(=O)Cc2ccccn2)Cc2cn(CC)nc21 (stereo not given) | 31.4
CC(C)CNc1nccc(-c2cnc3sc(Cl)cn3c2=O)n1 | 2.6
CN(Cc1nccn1C)C(=O)c1cccc(CCC(C)(C)O)c1 | 39.4
Cc1cccc(S(=O)(=O)N2C[C@@H]3C[C@H](C(=O)NC4CCC4)[C@H](C2)O3)c1 | 5.36
O=C(Nc1ccccc1)N1C[C@@H]2C[C@H](C(=O)N3CCOCC3)[C@H](C1)O2 | 55.4
COc1ccccc1C1=NOC(CC2(C(=O)O)CCOCC2)C1 (stereo not given) | 29.2
Cc1nc(CSCCC(=O)NCc2ccc(N(C)C)cc2)cs1 | -58
CN(Cc1cnccn1)S(=O)(=O)N1CCCC1c1ccco1 (stereo not given) | 4.3
CC(Cn1cccn1)NC(=O)NCCc1cnn(C)c1 (stereo not given) | 49.6
Cn1cc(CN2CC[C@]3(C[C@H](Oc4ccccn4)CO3)C2)cn1 | 51.4
O=C1Nc2ccccc2C12CCCN(Cc1ccncc1)C2 (stereo not given) | 16.6
Cc1noc(C)c1S(=O)(=O)N(C)Cc1nn(C)c(Cl)c1Cl | 15.9

SMILES | INHIBITION [%]
COC(=O)c1ccc(N2CCN(C(=O)c3cnc(C)cn3)C(C)C2)cc1 (stereo not given) | 66.7
CCN1C[C@H]2[C@@H](C1)N(S(=O)(=O)c1ccccc1F)CC[C@H]2OC | 32.2
O=C(c1cccnc1)N1CCn2cc(CN3CCCC3)nc2C1 | 31.1
CNC(=O)CC1CC2(CCN(Cc3nccs3)CC2)c2ccccc21 (stereo not given) | -0.113
CC(C)c1cc(NC(=O)CN2CCCC(Cn3cncn3)C2)on1 (stereo not given) | 5.58
NCC1CCCN(c2nc(-c3ccccc3)nc3c2CCNCC3)C1 (stereo not given) | 19.5
COCC(=O)N1CCCCC1c1nc(C)c2c(n1)N(CC1CC1)C(=O)C2 (stereo not given) | 23
Cc1nc(CN2C[C@@H]3CN(C(=O)c4ccoc4C)C[C@@H]3C2)cs1 | 1.48
CCc1cnc(N)nc1NCc1ccc(OC)c(OC)c1 | 44
Cc1cc(N(C)C)nc(NCCn2cccn2)n1 | -24.4
O=C1NCCN1C1CCN(Cc2coc(-c3ccc(F)cc3)n2)CC1 | 52.5
COc1ccc(Oc2ncccc2F)cc1CN1CCCC1 | 74.8
CN(C)Cc1nnn2c1CN(Cc1cccnc1)CCC2 | -21.1
CN(CC(N)=O)CC(=O)N1CC=C(c2ccccc2)CC1 | -46.4
COCC(=O)N1C[C@@H](OCc2cccnc2)[C@H]2OCCC[C@@H]21 | 26.5
Cc1cc(C(=O)NC2CCN(c3nnc(C)c(C)c3C#N)CC2)no1 | 3.87
Cn1cc(CN2CCC(F)(F)C3(CCN(c4ccccn4)C3)C2)cn1 (stereo not given) | 0.618
O=C1CN(CC2CC2)Cc2nc(NCCc3ccccn3)sc21 | 23.4
Cc1ccc(CN2CCS(=O)(=O)C(C)(C)C2)cc1C | 70.1
COCC[C@]1(O)CCN(Cc2nc(C)c(C)s2)C[C@H]1C | -47.4
CN(C)CC(=O)N1CCc2ncnc(-c3ccoc3)c2CC1 | 23.1
Cc1nc(CN2CCc3ncnc(C4CC4)c3CC2)cs1 | 15.9
CCc1c(C)sc2c1c(N)nc(=O)n2CCN(C)C | -14.2
O=C(CCC1CCN(C2Cc3ccccc3C2)CC1)NCC1CCCO1 (stereo not given) | 25.8
CCCC(=O)N(C)c1cccc2ncccc12 | 77.8
O=C1[C@H]2CN(Cc3ccoc3)C[C@H]2CN1Cc1ccncc1 | 45.1
COCc1ccccc1C(=O)OCc1noc(C)n1 | 9.63

SMILES | INHIBITION [%]
Cc1ccc(-c2n[nH]cc2CNCCn2cccn2)o1 | 77.6
Cc1cccnc1NC(=O)C1CSc2ncc(C)c(=O)n2C1 (stereo not given) | -4.99
CNc1cncc(C2CCCN2C(=O)c2ccc3c(c2)OCCO3)n1 (stereo not given) | 30.8
CCCc1nnsc1C(=O)N1CCN(CC(O)c2ccco2)CC1 (stereo not given) | 7.85
Cc1c(C(=O)NCCC(C)C)nnn1-c1cccc2c1CCN(C)C2 | 36.3
Cc1cc(C(=O)N2CCCC3(C=Cc4ccccc4O3)CC2)cc(=O)[nH]1 (stereo not given) | -155
O=C(C1CCOCC1)N1CCC2(CC1)CN(c1ccsc1)C(=O)CO2 | 74.2
Cc1ccc(CN2C[C@H](OCCN(C)C)[C@H]3OCCC[C@H]32)o1 | -102
Cc1c(C(=O)O)oc2ccc(I)cc12 | 26.3
CC(C)NC(=O)N1CCC2(CC1)Cc1ccccc1CN(C)C2=O | -6.25
Cc1cccc(C(=O)N2C[C@@H]3CCN(C(C)C)C[C@@H]3C2)c1 | -38.1
CCCN1C[C@H](NC(=O)c2cccs2)[C@@H](c2ccc(OC)cc2)C1 | 31.6
Cc1nc(NC2CC2)c2c(n1)c(C)nn2C | 29.3
NC(=O)c1cc2c(nc1Oc1ccc(CN3CCCC3)cc1F)CCC2 | 67
Cc1sc2c(C3CCNCC3)nc(Nc3cccc(F)c3)n2c1C | 54.6
O=S(=O)(Cc1ccc(F)cc1)NCc1nnc2n1CCC2 | 68.9
COc1ccc(CC(=O)N2CCCCC2Cn2cc(C)cn2)cc1F (stereo not given) | -2.19
CC(C)N(Cc1cccnc1)C(=O)CNc1ccc(C#N)cc1 | -21
CCN(C)C[C@@H]1CN(S(=O)(=O)c2ccc(OC)cc2)C[C@@H]1CO | 39.4
Cc1cnn(CC2CCCN2C(=O)c2ccc(-n3cccn3)nc2)c1 (stereo not given) | 16.2
Cn1cc2ncn(CCC3CCN(Cc4ccccc4)C3)c(=O)c2n1 (stereo not given) | 42.1
CC(=O)NC1CCCN(C(=O)NCc2ccc(-n3cccn3)cc2)C1 (stereo not given) | 0.914
O=C1NCCCc2[nH]c(Cc3cccc(Cl)c3)nc21 | 32
O=C(NCC1CCCN1Cc1ccccc1)NCC1(O)CCC1 (stereo not given) | 53.8
